Source: PubChem (several laboratories)
WT yeast gro inh – growth inhibition of WT yeast, mitochondrial fusion screen; mitochondrial fusion phenotypic screen, WT strain; actives 2.1% (n = 190,000); inhibition, % at 10 µM; in the data active = inhibition above about 58%; tested in S. cerevisiae
Lmaj promast – Leishmania major promastigote growth inhibition. actives 9% (n = 200,000). Leishmania major promastigotes, resazurin fluorescence viability. inhibition, % at 10 µM; in the data active = inhibition above about 50%;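 note: promastigotes grown with compound for 44 hours at 28 °C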
CHOP inhibitor – CHOP inhibition in unfolded protein response; AID 2732; inhibition, % at 10 µM; CHO-K1 CHOP-promoter luciferase, tunicamycin-induced, 15-18 h; actives 3.8% (n = 220,000);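 active = compounds that reduced the stress-induced luciferase reporter signal by more than about 70% of percent inhibition, limit read from the data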
Arbovirus inh – arbovirus infection inhibition; arbovirus infection cell-based antiviral screen; AID 1251; actives 0.37% (n = 200,000); inhibition, % at 10 µM; in the data active = inhibition above about 30%
Numbers stand for hits; n = inactive; x = not tested or not shown. Hits are enriched below; roughly 12% of the tested compounds scored in any of these assays.

SMILES	WT yeast gro inh	Lmaj promast	CHOP inhibitor	Arbovirus inh
O=C(COC(=O)c1oc2ccccc2c1COc1ccccc1)NCCN1C(=O)CSC1=O	n	n	n	n
CC(=C1C(=O)c2ccccc2C1=O)N1CCc2ccccc2C1	n	92	n	n
COc1cc2cc(CN(Cc3cccs3)C(=S)Nc3ccccc3)c(=O)[nH]c2cc1OC	n	81.3	n	n
Cc1ccnc(NC(=O)c2cc([N+](=O)[O-])cc([N+](=O)[O-])c2)c1	n	67	n	n
CCC(=O)NC(c1ccc(OC)cc1)c1cc(Cl)c2cccnc2c1O (centres undefined)	n	98	n	n
CC(C)CCn1c(Sc2nc3ccccc3o2)nc2c1c(=O)[nH]c(=O)n2C	n	95	n	n
COc1ccc(OC)c(S(=O)(=O)N2CCC(C(=O)Nc3ccccc3)CC2)c1	n	n	n	n
C(=N\Nc1nc2ccccc2[nH]1)/c1ccccc1	n	n	n	n
O=C(NC(=S)Nc1ccccc1N1CCCC1)c1ccco1	x	x	n	x
COCCN(C(=O)Cc1cccs1)C(C(=O)NCc1ccc(OC)cc1)c1ccccc1 (centres undefined)	98.9	n	n	n
CCCNC(=O)CSc1nc2[nH]ncc2c(=O)[nH]1	n	n	n	n
CC[C@H](C)[C@@H](NC(=O)O[C@@H]1C(=O)c2cc(Br)ccc2O[C@H]1c1ccc2c(c1)OCO2)C(=O)OC	n	n	n	n
CC(C)(C)NC(=O)COC(=O)c1ccc(NC(=O)CC#N)cc1	n	n	n	n
COc1cccc(OCCOc2ccccc2[N+](=O)[O-])c1	x	n	x	x
COc1ccc(C(CC(=O)c2ccccc2)CC(=O)c2ccccc2)cc1OC	n	51	n	n
COc1ccc2nc(/N=C(\N)NC(=O)N3c4ccccc4Sc4ccccc43)nc(C)c2c1	n	n	77.3	n
O=C(N[C@@H](Cc1ccc(O)cc1)C(=O)O)c1cccnc1	n	n	n	n
CCOC(=O)c1cc(-c2nnc(-c3ccc(Oc4ccccc4)cc3)o2)c(C)nc1C	n	n	n	n
O=C(COC(=O)c1cc(Cl)ccc1[N+](=O)[O-])NCc1ccc(Cl)cc1Cl	61	62	n	n
CCCCNc1nc(=S)n(-c2ccccc2)c(C)c1C(C)=O	n	n	n	n
COc1ccccc1NS(=O)(=O)c1cccc(NC(=O)c2nc3nc(C)cc(C)n3n2)c1	n	72	n	n
O=C(Nc1cccc(S(=O)(=O)N2CCCCC2)c1)c1ccc(S(=O)(=O)C(F)F)cc1	n	n	n	n
O=C(N/N=C/c1ccc2cccc(OCc3ccccc3)c2n1)c1ccc(Cl)cc1	n	68	n	n
O=S(=O)(c1ccc(Cl)s1)N1CCN(Cc2ccccc2)CC1	n	n	81	n
CCC(=O)Nc1cccc(C(=O)/C=C/c2cc(Br)ccc2OC)c1	89	100	n	n
SMILES	WT yeast gro inh	Lmaj promast	CHOP inhibitor	Arbovirus inh
Cc1ccc(Sc2ncnc3onc(C)c23)cc1	n	56	n	n
COc1ccc(C(c2nnnn2Cc2ccccc2)N2CCN(C(=O)c3ccco3)CC2)cc1 (centres undefined)	n	58	n	n
CCCc1cc(=O)[nH]c(SCC(=O)Nc2nc(-c3ccccc3)cs2)n1	n	n	n	n
N#Cc1c(C(F)(F)F)cc(-c2ccccc2)[nH]c1=O	n	n	n	n
Cc1cccc(OCC(=O)NCC(=O)N/N=C/c2ccc(O)cc2O)c1	x	x	n	x
N#CCC(=O)NCCCc1ccccc1	n	n	n	n
CCN(CC)c1ccc2cc(C(=O)NNC(=O)c3ccc(S(=O)(=O)N4CCCCC4)cc3)c(=O)oc2c1	n	91.7	n	n
CSc1ncccc1C(=O)OCC(=O)NC(C)C	n	n	n	n
N=c1occ(C(=O)c2cc(F)ccc2O)cc1C(=O)NC1CCCCC1	n	70	n	n
CCCC(=O)Nc1c(-c2ccccc2)c(=O)c(C)nn1-c1ccc(C)cc1	x	x	n	x
CC(C(=O)NCC1CCCCC1)N1CCN(S(=O)(=O)/C=C/c2ccccc2)CC1 (centres undefined)	n	99.3	n	n
O=C(CNC1CCCCCC1)Nc1ccccc1N1CCOCC1	n	n	n	n
CCCCOc1ccc(CSCCN=C(N)N)cc1	n	97	n	n
CN(C)CCCNc1ccc(S(N)(=O)=O)cc1[N+](=O)[O-]	n	n	n	n
COc1ccccc1-c1nnc(SCC(=O)NCc2c(C)c(Cl)cc(C(C)C)c2O)o1	78	n	75	n
O=C(Cc1cccs1)Nc1nc(-c2ccc(F)cc2F)cs1	n	98	n	n
Oc1[nH]c2ccccc2c1C=Nc1ccccc1	x	x	n	x
CC(C)(C)c1ccc(/C=N/Nc2ccc(C(=O)O)cc2)cc1	n	n	83.5	n
Cn1cnnc1Sc1cc(N2CCN(S(=O)(=O)c3ccc4ccccc4c3)CC2)ccc1[N+](=O)[O-]	n	n	n	n
CCc1nn(C(C)C(=O)N2CCN(Cc3ccccc3)CC2)c(=O)c2cc3occc3n12 (centres undefined)	58	n	n	n
C=CCc1ccccc1OCC(O)CN1CCN(C(=O)OCC)CC1 (centres undefined)	n	68	n	n
CN1CCN(C(=S)c2ccc(Cl)cc2)CC1	n	89.6	n	n
COc1ccc(Cl)cc1N(CC(=O)Nc1ccccc1C(=O)NCc1ccco1)S(C)(=O)=O	n	83	n	n
CCN(CC)c1ccc(CNc2nc3ccccc3n2CCN2CCCCC2)cc1	n	100	n	n
Cc1ccc(C(=O)NNc2cc(N3CCCC3)nc(N3CCCC3)n2)cc1	n	100	n	n
SMILES	WT yeast gro inh	Lmaj promast	CHOP inhibitor	Arbovirus inh
COc1cc(C(=O)Nc2nc3ccc(S(=O)(=O)N4CCOCC4)cc3s2)cc(OC)c1OC	x	61.2	n	n
CCOC(=O)C(NC(=O)c1ccc(OC)cc1)(N1CCCC1=O)C(F)(F)F (centres undefined)	n	n	n	n
O=C(Nc1ccc(F)cc1)N1CCc2ccccc2C1	n	n	n	n
CC(C)(C)c1ccc(-c2nc(NCc3cccnc3)c3ccccc3n2)cc1	n	80	n	n
C[C@H](NC(=O)c1nc[nH]c1C(=O)NC1CCN(C(=O)OC(C)(C)C)CC1)C(=O)OCc1ccccc1	n	n	n	n
CCOC(=O)c1c(CN(C)C)n(C)c2ccc(OC(C)=O)cc12	n	67	n	n
Cc1ccc(Nc2nc(CSc3nnc(-c4cccs4)o3)cs2)cc1	n	n	85.8	n
COC(=O)c1nn(-c2nc(-c3ccc(OC)c(OC)c3)cc(C(F)(F)F)n2)cc1[N+](=O)[O-]	n	n	n	n
O=C(O)c1cc(N/N=C/c2ccc3c(c2)OCO3)ccc1Cl	n	n	n	n
O=C(c1nc(-c2ccccc2)n(-c2ccccc2)n1)N1CCN(S(=O)(=O)c2ccccc2)CC1	n	57.7	n	n
COc1ccc(NS(=O)(=O)c2ccc(N3CCCC3)c(NC(=S)Nc3ccc(SC(F)F)cc3)c2)cc1	n	87	n	n
CN(C)CC(C)(C)CNS(=O)(=O)c1ccc(OC(F)(F)F)cc1	n	n	n	n
CC1(C)CC(=O)c2c(oc3ccc(NS(=O)(=O)c4cccc5cccnc45)cc23)C1	n	n	n	n
